Results on 39 sequences are retold here after paper PMC7862700, “An all-to-all approach to the identification of sequence-specific readers for epigenetic DNA modifications on cytosine”.

One assay concerns the target T1, SPDEF (Homo sapiens, UniProt O95238 1-335).
T1 sequence: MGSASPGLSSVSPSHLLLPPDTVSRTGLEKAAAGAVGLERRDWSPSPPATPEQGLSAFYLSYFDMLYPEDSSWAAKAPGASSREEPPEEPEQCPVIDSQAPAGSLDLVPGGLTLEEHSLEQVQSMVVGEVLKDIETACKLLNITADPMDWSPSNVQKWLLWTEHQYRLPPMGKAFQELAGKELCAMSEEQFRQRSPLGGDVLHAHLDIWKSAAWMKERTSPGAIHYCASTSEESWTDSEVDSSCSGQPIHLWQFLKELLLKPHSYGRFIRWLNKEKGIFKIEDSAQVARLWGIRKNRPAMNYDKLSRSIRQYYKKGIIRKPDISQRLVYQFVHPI
Kind of assay: DAPPL (digital affinity profiling via proximity ligation, sequencing); 10 mM Tris-HCl pH 7.5, 50 mM NaCl, 1 mM DTT, 4% glycerol, room temperature, 30 min; GST-TFs on glutathione beads, 16-mer random dsDNA library, 0.1% formaldehyde crosslink after washing; high values mean tight binding. The settings on record: protein: recombinant; tags: N-terminal GST; dsDNA, one strand shown. Put shortly: (§1)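 Binding signal is defined as a hexamer's read frequency for one factor over its frequency for the tag-only sample. To obtain reads, GST-fused human transcription factors were expressed in yeast, captured on glutathione beads, barcoded with DNA and pooled with that sample. Pools met 200 nmole of a 16-mer random double-stranded DNA library in Tris/NaCl/DTT/glycerol buffer for 30 min at room temperature before washing, 0.1% formaldehyde crosslinking, proximity ligation (BsaI/T4 ligase, 1 h, 37 °C), PCR and Illumina NextSeq500 sequencing.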
In the case of ACCTGG, the binding signal is 1.2 fold enrichment (6-mer frequency, TF over GST control). As for ACACCC, the binding signal was 1.21 fold enrichment (6-mer frequency, TF over GST control). Turning to ATACGC, the binding signal was 1.2 fold enrichment (6-mer frequency, TF over GST control). On the same count and under the same terms, then AACATG, with 1.11 fold enrichment (6-mer frequency, TF over GST control); and ATCCAC, with 1.18 fold enrichment (6-mer frequency, TF over GST control); and TGAAAC, with 1.28 fold enrichment (6-mer frequency, TF over GST control). Take CGCGTC: the binding signal was 1.31 fold enrichment (6-mer frequency, TF over GST control).

As to CGACAC, the binding signal was 1.15 fold enrichment (6-mer frequency, TF over GST control). The same measure, in the same setting: as for AACCAT, the figure is 1.11 fold enrichment (6-mer frequency, TF over GST control); as for GACATT, 1.13 fold enrichment (6-mer frequency, TF over GST control). Same read-out and setting: then TTCTGT, with 1.15 fold enrichment (6-mer frequency, TF over GST control); and CACTCG, with 1.04 fold enrichment (6-mer frequency, TF over GST control). In the case of CTAAAA, the binding signal was 1.19 fold enrichment (6-mer frequency, TF over GST control). Still for that read-out and setting: then TAGTGT, with 1.18 fold enrichment (6-mer frequency, TF over GST control). The same measure, in the same setting: then TCCAAA, with 1.15 fold enrichment (6-mer frequency, TF over GST control); and TTGTAG, with 1.09 fold enrichment (6-mer frequency, TF over GST control). Same read-out and setting: then TTTCAA, with 1.16 fold enrichment (6-mer frequency, TF over GST control); and GTAATT, with 1.19 fold enrichment (6-mer frequency, TF over GST control); and ACTGCA, with 1.13 fold enrichment (6-mer frequency, TF over GST control). For the sequence CGGCAT, the binding signal is 1.22 fold enrichment (6-mer frequency, TF over GST control). Still for that read-out and setting: then ACTCCA, with 1.16 fold enrichment (6-mer frequency, TF over GST control); and AATTCA, with 1.24 fold enrichment (6-mer frequency, TF over GST control). Still for that read-out and setting: then CTACCC, with 1.29 fold enrichment (6-mer frequency, TF over GST control); and TCTGTT, with 1.35 fold enrichment (6-mer frequency, TF over GST control); and GATGGT, with 1.04 fold enrichment (6-mer frequency, TF over GST control). On the same count and under the same terms, then TGGTTC, with 1.35 fold enrichment (6-mer frequency, TF over GST control); and TACCGA, with 1.12 fold enrichment (6-mer frequency, TF over GST control). On to CCCTTT, for which the binding signal is 1.51 fold enrichment (6-mer frequency, TF over GST control). Same read-out and setting: then TAGGCT, with 1.24 fold enrichment (6-mer frequency, TF over GST control); and TCTAAC, with 1.14 fold enrichment (6-mer frequency, TF over GST control); and CGGAAG, with 3.02 fold enrichment (6-mer frequency, TF over GST control). Same read-out and setting: then TGACAT, with 1.25 fold enrichment (6-mer frequency, TF over GST control); and ACGATA, with 1.13 fold enrichment (6-mer frequency, TF over GST control). On the same count and under the same terms, as for CTATTA, the figure is 1.07 fold enrichment (6-mer frequency, TF over GST control); as for ACTGTT, 1.04 fold enrichment (6-mer frequency, TF over GST control).

Turning to ATAGCT, the binding signal is 1.07 fold enrichment (6-mer frequency, TF over GST control). As for CAGGAA, the binding signal was 1.53 fold enrichment (6-mer frequency, TF over GST control). Still for that read-out and setting: then GATGAA, with 1.15 fold enrichment (6-mer frequency, TF over GST control); and TAACCA, with 1.05 fold enrichment (6-mer frequency, TF over GST control).

Another assay addresses T2, ETV7 (Homo sapiens, UniProt Q9Y603 1-341).
T2 sequence: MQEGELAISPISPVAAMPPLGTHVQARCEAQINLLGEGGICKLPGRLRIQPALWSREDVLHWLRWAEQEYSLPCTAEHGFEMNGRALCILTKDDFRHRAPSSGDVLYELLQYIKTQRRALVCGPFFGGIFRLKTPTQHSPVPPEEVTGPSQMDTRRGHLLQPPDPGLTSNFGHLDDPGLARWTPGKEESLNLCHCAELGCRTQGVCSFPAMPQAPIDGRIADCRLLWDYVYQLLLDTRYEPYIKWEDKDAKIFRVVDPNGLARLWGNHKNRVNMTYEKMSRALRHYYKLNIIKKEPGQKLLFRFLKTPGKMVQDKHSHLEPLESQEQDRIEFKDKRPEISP
Described as above. The following applies: protein: recombinant; tags: N-terminal GST; dsDNA, one strand shown. Put shortly:
as §1
With ACCTGG, the binding signal was 1.29 fold enrichment (6-mer frequency, TF over GST control). Still for that read-out and setting: then ACACCC, with 1.09 fold enrichment (6-mer frequency, TF over GST control). Still for that read-out and setting: as for ATACGC, the figure is 1.06 fold enrichment (6-mer frequency, TF over GST control); as for AACATG, 1.05 fold enrichment (6-mer frequency, TF over GST control). Still for that read-out and setting: as for ATCCAC, the figure is 1.18 fold enrichment (6-mer frequency, TF over GST control); as for TGAAAC, 1.28 fold enrichment (6-mer frequency, TF over GST control).

As for CGCGTC, the binding signal is 1.25 fold enrichment (6-mer frequency, TF over GST control).

With CGACAC, the binding signal is 1.16 fold enrichment (6-mer frequency, TF over GST control). Still for that read-out and setting: then AACCAT, with 1.15 fold enrichment (6-mer frequency, TF over GST control); and GACATT, with 1.07 fold enrichment (6-mer frequency, TF over GST control); and TTCTGT, with 1.26 fold enrichment (6-mer frequency, TF over GST control).

As to CACTCG, the binding signal was 1.13 fold enrichment (6-mer frequency, TF over GST control).

CTAAAA: the binding signal is 1.1 fold enrichment (6-mer frequency, TF over GST control).

As for TAGTGT, the binding signal is 1.2 fold enrichment (6-mer frequency, TF over GST control).

Regarding TCCAAA, the binding signal was 1.14 fold enrichment (6-mer frequency, TF over GST control).

Regarding TTGTAG, the binding signal is 1.12 fold enrichment (6-mer frequency, TF over GST control). Still for that read-out and setting: then TTTCAA, with 1.3 fold enrichment (6-mer frequency, TF over GST control); and GTAATT, with 1.3 fold enrichment (6-mer frequency, TF over GST control); and ACTGCA, with 1.07 fold enrichment (6-mer frequency, TF over GST control).
